# Results taken from PubChem BioAssay (NCI).
# This is part of a sample that, as a whole, favours compounds with a hit. Of some 83,000 tested, about 20% had one in any assay.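 Compound tested at a single concentration for 48 hours in 96-well plates; a percent growth value below 10 was scored as active.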 The source made the active and inactive calls.
# System: MDA-MB-468 breast
# Experiment: NCI-60 one-dose screen, 48 h (100 = growth as untreated, 0 = no growth, -100 = all killed)
# Conditions: 10 µM unless noted
row,SMILES,growth
1,COc1cnc2c(c1)C(=O)c1c-2n(CCCN2CCNCC2)c(=O)c2cc(F)ccc12,-27.9% (active)
2,Cc1nc2sc(C(=O)Nc3cccc(Cl)c3C)c(N)c2cc1C(=O)/C=C/c1ccccc1,4.69% (active)
3,Cc1ccc(S(=O)(=O)Nc2ccc(Cl)cc2)cc1,107% (inactive)
4,NC(=O)C1(N2CCCCC2)CCN(CCCC(=O)c2ccc(F)cc2)CC1,-10.6% (active)
5,COC1=CC=CC2(OC)C3(O)CCCc4cccc(c43)N3C(=O)COC132 (stereo not drawn),115% (inactive)
6,O=c1oc2cc(OS(=O)(=O)c3ccc(F)cc3)ccc2c2c1CCCCC2,31.3% (inactive)
7,COc1cc(/C=C/C(=O)c2ccc(Cl)cc2)ccc1OS(=O)(=O)c1ccc(C)cc1,99.7% (inactive)
8,N#CC1=C(N)Oc2c(sc3c(Br)cccc23)C1c1ccccn1 (stereo not drawn),25.6% (inactive)
9,Cc1ncc(C(=O)Nc2ccc(CN3CCN(C)CC3)c(C(F)(F)F)c2)cc1C#Cc1c(N)ncc2ccc(C#N)cc12,98.5% (inactive)
10,COc1ccc(/C=C2\COc3ccc(O)cc3C2=O)cc1,85.7% (inactive)
11,C=C1C(=O)C2CCC1C2 (stereo not drawn),110% (inactive)
12,O=C1/C(=C/c2cccc([N+](=O)[O-])c2)COc2ccc(O)c(O)c21,-47.8% (active)
13,CC(=O)OCC1OC(OC2C(COC(C)=O)OC(OCCC[S-])C(OC(C)=O)C2OC(C)=O)C(OC(C)=O)C(OC(C)=O)C1OC(C)=O.[Au+].c1ccc(CN2[CH-]N(Cc3ccccc3)C(c3ccccc3)=C2c2ccccc2)cc1 (stereo not drawn),10.2% (inactive)
14,COC(=O)C(c1ccccc1)C(CC(=O)c1ccccc1)c1ccccc1 (stereo not drawn),87.5% (inactive)
15,COc1ccc(Cn2nc3c(c2-c2cc(OC)c(OC)c(OC)c2)-c2oncc2CC3)cc1,27.8% (inactive)
16,C=C[C@@H]1C[C@H](O)Cc2ccccc2N1,123% (inactive)
17,CCOC(=O)C1=C(c2ccccc2)N=C2N(c3ccccc3)N=C(C(C)=O)N2C1c1ccc(Br)cc1 (stereo not drawn),99.3% (inactive)

row,SMILES,growth
1,COc1ncc(-c2ccc3ncnc(Nc4cccc(Cl)c4)c3c2)cc1NS(C)(=O)=O,-43.3% (active)
2,CN1C(=O)N(C)C2C1NC(=S)N2/N=C/C=C/c1ccccc1[N+](=O)[O-] (stereo not drawn),6.39% (active)
3,O=C1CCc2c(sc3[nH]c(=S)n(-c4cc(C(F)(F)F)cc(C(F)(F)F)c4)c(=O)c23)C1,-14.2% (active)
4,O=C1C(=O)N(CCCCn2cc(CO)nn2)c2ccccc21,98.6% (inactive)
5,CCCCOC(=O)Oc1ccc(C(=O)Oc2ccc(OCC)cc2)cc1,113% (inactive)
6,COc1ccc2occ(C3=C(c4c[nH]c5ccccc45)C(=O)NC3=O)c2c1,-2.93% (active)
7,CCOC(=O)[C@@H](C)C[C@H](Cc1ccccc1)NC(=O)c1csc([C@@H](C[C@H](C(C)C)N(C)C(=O)[C@@H](NC(=O)[C@H]2C[C@H](O[Si](C)(C)C(C)(C)C)CCN2C)C(C)C)OC(C)=O)n1,3.46% [9.25 µM] (active)
8,COc1c(N2CC3CCCNC3C2)c(F)cc2c(=O)c(C(=O)N/N=C/c3c[nH]c4ccccc34)cn(C3CC3)c12 (stereo not drawn),100% (inactive)
9,C[C@H]1[C@H](C)CC[C@]2(C(=O)N3CCN(C)CC3)CC[C@]3(C)C(=CC[C@@H]4[C@@]5(C)C/C(=C/c6ccco6)C(=O)C(C)(C)[C@@H]5CC[C@]43C)[C@H]12,19.2% [100 µM] (inactive)
10,CC[C@]12C=CCN3CC[C@@]4(c5ccc(OC)cc5N(C)[C@H]4[C@@](O)(C(=O)OC)[C@@H]1OC(=O)CCC(=O)O[C@H]1CC[C@H]4[C@@H]5CCC6=CC(=O)CC[C@@H]6[C@H]5CC[C@]14C)[C@@H]32,-30.2% [100 µM] (active)
11,CCN(CC)CCN1C(=O)c2c(c3c4ccccc4[nH]c3c3[nH]c4ccccc4c23)C1=O,89.2% (inactive)
12,CCN1C(=O)N(CC)C2SC(N/N=C/c3ccc(F)cc3)=NC21 (stereo not drawn),36.8% (inactive)
13,O=[N+]([O-])c1cccc(-c2nc3sccn3c2-c2ccnc(NCCCNS(=O)(=O)c3ccc(Br)cc3)n2)c1,29.2% (inactive)
14,C/C(=N\NC(=O)c1ccncc1)c1ccc(N)cc1,97.1% (inactive)
15,CC(=O)NC(CCc1ccc(Cl)c(Cl)c1)c1cccc(O)c(=O)c1 (stereo not drawn),-31.6% (active)
16,Brc1cccc(-c2cc(-c3ccc4c(c3)OCCO4)[nH]n2)c1,2.79% [25 µM] (active)
